# Assay results as given in the supplement of paper PMC8726507.
# Tested on: Plasmodium falciparum NF54-HGL (transmission to Anopheles stephensi)
# Test: percentage of barcode signal found in uninfected mosquitoes (transmission-blocking activity); higher = stronger blocking of transmission to mosquito, active = 80 or more
# Conditions: 10 µM; gametocyte preincubation time 24 h; readout time post-feed 8 days
# Experimental: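 The mixture was fed to Anopheles stephensi in 96-well plates as blood meals tagged with DNA-barcoded Asaia bacteria. Eight days later, mosquitoes were classed infected or uninfected by luminescence (mean + 5 SD of unfed controls). Barcodes were quantified by Luminex MagPlex-TAG in the pooled uninfected and infected Asaia cultures, background-corrected, and the score is % of barcode signal in uninfected mosquitoes = 100*Iu/(Iu+Ii).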
row,SMILES,percentage of barcode signal found in uninfected mosquitoes
1,CC(C)c1ncc(-c2ccncc2)c([C@H]2CC[C@H](CNC(=O)c3cccnc3)CC2)n1,31.4% (inactive)
2,Cc1ccc2c(c1C)NC(=O)C21NN=C(c2ccccc2)S1 (stereo not given),77% (inactive)
3,CC(C)(C)n1nc(-c2ccccc2)c2c(N)ncnc21,-3.29% (inactive)
4,O=C(Nc1nnc(-c2ccc(Cl)cc2)o1)c1cccc(C(F)(F)F)c1,-0.664% (inactive)
5,O=C(Nc1nnc(-c2ccc(Cl)s2)o1)c1ccc(Cl)s1,0.515% (inactive)
6,CC1=NN(c2nc3ccccc3s2)C(=O)C1Cc1cccc2ccccc12 (stereo not given),0.165% (inactive)
7,O=C(Nc1ccc(N2CCNCC2)cc1)c1ccn2ncc(-c3cccc(Cl)c3)c2n1,81.5% (active)
8,O=C(COc1cccc(F)c1)Nc1nc(-c2ccccn2)cs1,38.7% (inactive)
9,c1ccc(Oc2ccc(-c3cc(C4CCOCC4)[nH]n3)cc2)cc1,10.6% (inactive)
10,CNC(=O)c1cc(S(=O)(=O)N2CCN(c3ccccn3)CC2)cs1,37.8% (inactive)
11,NCC(=O)N1CCn2c(nc(-c3ccccc3)c2Nc2ccc3c(c2)OCO3)C1,80.9% (active)
12,N#Cc1ccc(-c2cnc(N)c(-c3ccc(C(N)=O)cc3)n2)cc1,69.6% (inactive)
13,Cc1cc(NC(=O)c2ccc(S(=O)(=O)N(Cc3ccccc3)C(C)C)cc2)no1,35.4% (inactive)
14,O=C(C(Cc1c[nH]c2ccccc12)NS(=O)(=O)c1ccc(Cl)cc1)N1CCCCC1 (stereo not given),62.5% (inactive)
15,COC(=O)c1c(NC(=O)c2cc3ccccc3oc2=O)sc2c1CCN(Cc1ccccc1)C2,49.1% (inactive)
16,Brc1cncc(-c2cc(NCCCn3ccnc3)nc(-c3ccccc3)n2)c1,-0.102% (inactive)
17,Cc1ccc(C(=O)Nc2ccc(S(=O)(=O)O)c3cc(S(=O)(=O)O)cc(S(=O)(=O)O)c23)cc1NC(=O)c1cccc(NC(=O)Nc2cccc(C(=O)Nc3cc(C(=O)Nc4ccc(S(=O)(=O)O)c5cc(S(=O)(=O)O)cc(S(=O)(=O)O)c45)ccc3C)c2)c1,32.8% (inactive)
18,N#Cc1nc(-c2ccccc2F)oc1NCCc1ccccc1,1.26% (inactive)
19,CN(C(=O)c1cc2c(-c3cncnc3)cccc2[nH]1)c1ccccc1,66.4% (inactive)
20,O=C1Nc2ccc(Br)cc2C12NCCc1c2[nH]c2ccccc12 (stereo not given),27.2% (inactive)
21,Oc1c(I)cc(I)c2cccnc12,-1.81% (inactive)
22,COc1ccc(N(CCc2cccc(C)n2)C(=O)C2CCCCC2)cc1,29.5% (inactive)

# Same assay, conditions: 20 µM; gametocyte preincubation time 24 h; readout time post-feed 8 days
row,SMILES,percentage of barcode signal found in uninfected mosquitoes
1,O=C(c1ccc(F)cc1)N(CCNc1ccccc1)c1ccccc1,7.39% (inactive)
2,O=C(Nc1nnc(S)s1)c1cc(Br)ccc1Cl,18.9% (inactive)
3,Cc1nn(C(=O)Nc2cccc(C(F)(F)F)c2)c(C)c1Sc1ncccn1,2.49% (inactive)
4,CCOc1ccc(OCC(=O)Nc2cc(C)cc(C)c2)cc1,17.5% (inactive)
5,CCc1ccccc1-n1c(C)cn2c3c(=O)n(C(C(=O)OC)C(C)C)c(=O)n(C)c3nc12 (stereo not given),54.1% (inactive)
6,CC(C)(C)OC(=O)N1CCN(c2cc(-c3ccc(Oc4ccccc4)cc3)n[nH]2)CC1,39.8% (inactive)
7,CC(C)n1nc(-c2cc3c(Cl)cccc3[nH]2)c2c(N)ncnc21,53.6% (inactive)
8,O=C(Nc1ccc(C(F)(F)F)c(C(F)(F)F)c1)c1cc(Cl)ccc1O,69.4% (inactive)
9,CC(c1cc(Cl)cc(Cl)c1)N(C)c1ncc2c(N)nc(N)nc2n1 (stereo not given),0.441% (inactive)
10,O=C1[C@@H](Oc2ccccc2)[C@@H](c2ccc(Cl)cc2)N1CCn1cnc2c(NCc3ccccc3)ncnc21,1.2% (inactive)
11,CC1(COc2ccc(N3CCC(Oc4ccc(OC(F)(F)F)cc4)CC3)cc2)Cn2cc([N+](=O)[O-])nc2O1 (stereo not given),39.6% (inactive)
12,Nc1ncc(-c2cn[nH]c2)cc1-c1nc2cc(Cl)cnc2[nH]1,48.9% (inactive)
13,O=C(N[C@H](Cc1ccccc1)C(=O)Nc1ccccc1N1CCOCC1)c1cccs1,13.5% (inactive)
14,CC(=O)NCC1CN(c2ccc(-c3ccc(CNCc4cn[nH]n4)cc3)c(F)c2)C(=O)O1 (stereo not given),9.84% (inactive)
15,COc1ccc(S(=O)(=O)Nc2ccc(CN3CCN(C(=O)c4cccc(C#N)c4)CC3)cc2)cc1,8.68% (inactive)
16,COc1cc(NC(=O)Cc2nn(C)c(=O)c3ccccc23)ccc1Cl,9.49% (inactive)
17,Cn1c(=O)c2c(S(C)(=O)=O)snc2n(C)c1=O,21.4% (inactive)
18,Cc1cc(Nc2ccc(C(F)(F)F)cc2)n2ccnc2n1,-1.06% (inactive)
